Source: PubChem BioAssay (NCATS)
Several values for one entry are separate records, joined by “and”; a condition that tells them apart may be missing. Equal entries are not always repeated.

Test: qHTS profiling of the MIPE4 collection as inhibitors of Plasmodium falciparum (HB3) proliferation (AID 743347);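 also: plate controls were DMSO vehicle wells for no effect and artemisinin wells for full effect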
Details: P. falciparum HB3 in erythrocytes, SYBR Green DNA, 72 h; at 28.5 µM (top of the series) unless noted
Summary of the method: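 Parasite DNA was quantified by SYBR Green I fluorescence (ex 485, em 535 nm) after overnight lysis in saponin/Triton buffer at room temperature. Cultures at 0.3% parasitemia and 2.5% hematocrit were first exposed to compound for 72 h at 37 C; signals were normalised to artemisinin (0.29 uM) and vehicle wells.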

SMILES	growth, % of control
CCOC(=O)N1CCC(=C2c3ccc(Cl)cc3CCc3cccnc32)CC1	13.8%
Cc1cn[nH]c1	8.35%
CN(C)c1ccc(C2Nc3ccc4ccccc4c3C3=C2C(=O)CC(C)(C)C3)cc1Br (stereo not given)	78%
c1ccc(-c2nn3c(c2-c2ccnc4cc(OCCN5CCOCC5)ccc24)CCC3)nc1	17.9%
CC(=O)Oc1ccccc1C(=O)O	94.6%
CC(C[N+](C)(C)C)OC(N)=O (stereo not given)	69.1%
N[C@@H]1CONC1=O	650%
Nc1cccc(S(=O)(=O)N2CCCN(S(=O)(=O)c3ccc4c(c3)OCCO4)CC2)c1	586%
CC(C=CC1=C(C)CCCC1(C)C)=CC=CC(C)=CC(=O)O	106% and 85.5%
O=C1CCCC2=C1C(c1[nH]ncc1Cl)N=C(Nc1nc3ccccc3o1)N2 (stereo not given)	55.2%
COCCNCCCn1c(C(=O)CF)c(-c2ccc(C)cc2)c2c(N)ncnc21	32.4%
COc1ccc([C@@H]2CC(=O)c3c(O)cc(O[C@@H]4O[C@H](CO[C@@H]5O[C@@H](C)[C@H](O)[C@@H](O)[C@@H]5O)[C@@H](O)[C@H](O)[C@@H]4O)cc3O2)cc1O	92% and 93.5%
Cc1ccccc1C(C(=O)NC1CCCC1)N(C(=O)Cn1cnc2ccccc21)c1cccc(F)c1 (stereo not given)	97.9%
Cc1ccc(N(CC2=NCCN2)c2cccc(O)c2)cc1	95.9%
NC(=O)c1cnccn1	105%
CCn1c(-c2nonc2N)nc2c(C#CC(C)(C)O)ncc(OC[C@H]3CCCNC3)c21	3.2%
CN[C@@H](C)C(=O)N[C@H]1CCCC[C@H]2CC[C@@H](C(=O)N[C@@H](c3ccccc3)c3cn(CCCCc4ccc(CCCCn5cc([C@@H](NC(=O)[C@@H]6CC[C@@H]7CCCC[C@H](NC(=O)[C@H](C)NC)C(=O)N76)c6ccccc6)nn5)cc4)nn3)N2C1=O	3.6%
C1COC(NC(C2CC2)C2CC2)=N1	82.6%

SMILES	growth, % of control
CCOc1ccc(Cc2cc([C@@H]3O[C@H](CO)[C@@H](O)[C@H](O)[C@@H]3O)ccc2Cl)cc1	505%
Cn1cc(-c2ccc3nnc(C(F)(F)c4ccc5ncccc5c4)n3n2)cn1	35.2%
Cc1ccc(NC(=O)c2cccc(C(C)(C)C#N)c2)cc1Nc1ccc2ncn(C)c(=O)c2c1	16.2%
CN(C)c1ccc(Nc2nc(N)n(C(=O)c3c(F)cccc3F)n2)cc1	6.51%
NC[C@H](O)c1ccc(O)c(O)c1	82.4%
CC(C)(C)OC(=O)CN(Cc1ccc(Cl)cc1)Cc1ccc([N+](=O)[O-])s1	51.3%
O=C(NOC[C@H](O)CO)c1ccc(F)c(F)c1Nc1ccc(I)cc1F	97.2%
COc1cc(Oc2ccnc3cc(OC)c(OC)cc23)ccc1NC(=O)NC(C)c1nccs1 (stereo not given)	71.5%
CCCc1nc2c(C)cc(-c3nc4ccccc4n3C)cc2n1Cc1ccc(-c2ccccc2C(=O)O)cc1	7.75%
NCCc1ccc(O)c(O)c1	53.9%
OC(CCN1CCCCC1)(c1ccccc1)C1CC2C=CC1C2 (stereo not given)	35.8%
Nc1ccc(S(=O)(=O)Nc2ccnn2-c2ccccc2)cc1	94.4%
COc1ccc(-c2ccc3c(N4CCOC[C@H]4C)nc(N4CCOC[C@H]4C)nc3n2)cc1CO	7.68%
COc1cc(Nc2ncc3c(n2)-c2ccc(Cl)cc2C(c2c(F)cccc2OC)=NC3)ccc1C(=O)O	30.2%
O=C(c1cc(Cc2n[nH]c(=O)c3ccccc23)ccc1F)N1CCN(C(=O)C2CC2)CC1	35.9%
CCOc1cc(C=C2C(=O)N(c3ccccc3)N=C2C)cc(Cl)c1OCC(=O)OC	98.7%
Cn1cnc2c(F)c(Nc3ccc(Br)cc3Cl)c(C(=O)NOCCO)cc21	97.3%
